Common to all, as to conditions: mRNA level, 48 h; actives raise or lower the signal
Read-out in experiment [1]: Bcl-2 (BID) gene, BID (gene 637)
Briefly: LTEA_HepaRG_BID: Life Technologies and Expression Analysis (LTEA) Assay for Bcl-2 (BID) gene using HepaRG (AID 2283476). The method, boiled down:
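Gene expression by qRT-PCR in HepaRG cells after 48 h exposure, duplicate wells, eight half-log concentrations topping at 100 uM in 0.5% DMSO. Normalized to ACTB, GAPDH, POLR2A; bidirectional fitting relative to DMSO.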

Read-out in a further experiment: Caspase-3 (Homo sapiens) (UniProt P42574)
Description: LTEA_HepaRG_CASP3: Life Technologies and Expression Analysis (LTEA) Assay for cysteine-aspartic acid protease (CASP3) using HepaRG (AID 2283477). The method, boiled down: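 In HepaRG liver cells dosed for 48 h at up to 100 uM (eight-point, duplicate), CASP3 expression changes are scored by qRT-PCR. Activity is fitted in both directions with 0.5% DMSO as baseline.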

Read-out in experiment [2]: Cytochrome P450 (CYP24A1), CYP24A1 (gene 1591)
Description: LTEA_HepaRG_CYP24A1: Life Technologies and Expression Analysis (LTEA) Assay for Cytochrome P450 (CYP24A1) using HepaRG (AID 2283478). In outline: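 Human liver HepaRG cultures receive each chemical for 48 h across an eight-point half-log series topping at 100 uM in 0.5% DMSO. Induction or suppression of CYP24A1 mRNA is scored relative to vehicle after housekeeping-gene normalization.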

Read-out in experiment [3]: Cytochrome P450 (CYP1A2), CYP1A2 (gene 1544)
Description: LTEA_HepaRG_CYP1A2: Life Technologies and Expression Analysis (LTEA) Assay for Cytochrome P450 (CYP1A2) using HepaRG (AID 2283479). The method, boiled down: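 Assesses CYP1A2 mRNA in human HepaRG liver cells after 48 h chemical exposure at up to 100 uM. Values come from qRT-PCR with bidirectional curve fitting relative to DMSO.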

Read-out in experiment [4]: cysteine-aspartic acid protease (CASP8), CASP8 (gene 841)
Description: LTEA_HepaRG_CASP8: Life Technologies and Expression Analysis (LTEA) Assay for cysteine-aspartic acid protease (CASP8) using HepaRG (AID 2283480). In outline: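 Differentiated HepaRG cells in serum-free induction medium, 48 h exposure, eight-point half-log series from 100 uM in 0.5% DMSO, duplicates. CASP8 mRNA by qRT-PCR, normalized to ACTB, GAPDH, POLR2A; bidirectional fit versus DMSO.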

Read-out in experiment [5]: Cytochrome P450 (CYP2B6), CYP2B6 (gene 1555)
Description: LTEA_HepaRG_CYP2B6: Life Technologies and Expression Analysis (LTEA) Assay for Cytochrome P450 (CYP2B6) using HepaRG (AID 2283481). In outline:
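Using 48 h treatment of HepaRG cells in serum-free induction medium, concentrations spanned half-log steps from 100 uM in 0.5% DMSO vehicle. CYP2B6 mRNA induction or loss is scored by qRT-PCR against DMSO.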

Read-out in experiment [6]: Cytochrome P450 2C19 (Homo sapiens) (UniProt P33261)
Briefly: LTEA_HepaRG_CYP2C19: Life Technologies and Expression Analysis (LTEA) Assay for CYP2C19 using HepaRG (AID 2283482). The method, boiled down: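 Human HepaRG liver cells received test chemicals for 48 h (highest 100 uM, half-log dilutions in 0.5% DMSO). CYP2C19 mRNA induction or loss is read by multiplexed qRT-PCR and fitted in both directions versus vehicle.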

Read-out in a further experiment: CYP2C8 (gene 1558)
Briefly: LTEA_HepaRG_CYP2C8: Life Technologies and Expression Analysis (LTEA) Assay for CYP2C8 using HepaRG (AID 2283483). In outline: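 Differentiated HepaRG cells in serum-free induction medium exposed 48 h in duplicate to 8 half-log concentrations from 100 uM in 0.5% DMSO. CYP2C8 mRNA by qRT-PCR normalized to ACTB, GAPDH, POLR2A; bidirectional fit versus DMSO.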

Read-out in the next experiment: CYP2C9 (gene 1559)
Description: LTEA_HepaRG_CYP2C9: Life Technologies and Expression Analysis (LTEA) Assay for CYP2C9 using HepaRG (AID 2283484). In outline:
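Differentiated human HepaRG cells in serum-free induction medium were exposed 48 h to chemicals in 8-point half-log series from 100 uM (0.5% DMSO), in duplicate. CYP2C9 mRNA was measured by qRT-PCR, normalized to ACTB/GAPDH/POLR2A, with bidirectional fitting versus DMSO.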

Read-out in a further experiment: CYP2E1 (gene 1571)
Briefly: LTEA_HepaRG_CYP2E1: Life Technologies and Expression Analysis (LTEA) Assay for CYP2E1 using HepaRG (AID 2283485). The method, boiled down:
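HepaRG cells, plated 48 h, then exposed 48 h in serum-free induction medium to eight half-log concentrations from 100 uM in 0.5% DMSO, duplicate. CYP2E1 mRNA by qRT-PCR, normalized to ACTB/GAPDH/POLR2A; bidirectional fit versus DMSO.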

Read-out in a further experiment: CYP4A11 (gene 1579)
Description: LTEA_HepaRG_CYP4A11: Life Technologies and Expression Analysis (LTEA) Assay for CYP4A11 using HepaRG (AID 2283486). In outline: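 Readout is CYP4A11 mRNA induction or suppression (qRT-PCR, ACTB/GAPDH/POLR2A normalization) in human HepaRG cells after 48 h chemical treatment, concentrations to 100 uM in 0.5% DMSO, fitted bidirectionally against vehicle.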

Read-out in experiment [7]: Cytochrome P450 3A4 (Homo sapiens) (UniProt P08684)
Description: LTEA_HepaRG_CYP3A4: Life Technologies and Expression Analysis (LTEA) Assay for CYP3A4 using HepaRG (AID 2283487). In outline:
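Differentiated HepaRG cells in serum-free induction medium exposed in duplicate for 48 h to 8 half-log concentrations up to 100 uM in 0.5% DMSO. CYP3A4 mRNA measured by qRT-PCR normalized to ACTB, GAPDH and POLR2A; bidirectional fit versus DMSO.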

Read-out in experiment [8]: DNA damage-inducible transcript 3 (DDIT3), DDIT3 (gene 1649)
Description: LTEA_HepaRG_DDIT3: Life Technologies and Expression Analysis (LTEA) Assay for DNA damage-inducible transcript 3 (DDIT3) using HepaRG (AID 2283488). The method, boiled down:
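HepaRG cells, 48 h after plating, exposed 48 h in serum-free induction medium to 8 half-log concentrations up to 100 uM in 0.5% DMSO, in duplicate. DDIT3 mRNA measured by TaqMan qRT-PCR, normalized to ACTB, GAPDH and POLR2A. Fitted bidirectionally against DMSO.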

Read-out in experiment [9]: Pro-epidermal growth factor (Homo sapiens) (UniProt P01133)
Briefly: LTEA_HepaRG_EGF: Life Technologies and Expression Analysis (LTEA) Assay for Epidermal growth factor (EGF) using HepaRG (AID 2283489). The method, boiled down:
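EGF expression changes in human HepaRG cells are scored by bidirectional fitting relative to 0.5% DMSO controls. Chemicals are tested at eight half-log concentrations up to 100 uM for 48 h in serum-free induction medium.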

Read-out in experiment [10]: Early growth response protein 1 (EGR1) transcription factor, EGR1 (gene 1958)
Briefly: LTEA_HepaRG_EGR1: Life Technologies and Expression Analysis (LTEA) Assay for Early growth response protein 1 (EGR1) transcription factor using HepaRG (AID 2283490). In outline:
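Differentiated HepaRG cells in serum-free induction medium exposed 48 hours, duplicate, to 8 half-log concentrations up to 100 uM in 0.5% DMSO. EGR1 mRNA measured by TaqMan qRT-PCR, normalized to ACTB, GAPDH, POLR2A; bidirectional fit versus DMSO.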

Read-out in experiment [11]: Ezrin (EZR), EZR (gene 7430)
Description: LTEA_HepaRG_EZR: Life Technologies and Expression Analysis (LTEA) Assay for Ezrin (EZR) using HepaRG (AID 2283491). The method, boiled down:
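Differentiated human HepaRG cells, 48 h after plating, were exposed in serum-free induction medium for 48 hours to eight half-log concentrations up to 100 uM in 0.5% DMSO. EZR mRNA was measured by TaqMan qRT-PCR, normalized to ACTB, GAPDH and POLR2A, and fitted bidirectionally against DMSO.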

Read-out in experiment [12]: Cytochrome P450 3A7 (Homo sapiens) (UniProt P24462)
Description: LTEA_HepaRG_CYP3A7: Life Technologies and Expression Analysis (LTEA) Assay for CYP3A7 using HepaRG (AID 2283492). In outline:
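Cells were thawed, plated, cultured 48 h, then treated for a further 48 h with chemicals (eight-point half-log series from 100 uM, 0.5% DMSO). RNA was isolated and CYP3A7 expression quantified by qRT-PCR normalised to ACTB, GAPDH and POLR2A.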

Read-out in the next experiment: CYP3A5 (gene 1577)
Description: LTEA_HepaRG_CYP3A5: Life Technologies and Expression Analysis (LTEA) Assay for CYP3A5 using HepaRG (AID 2283493). In outline:
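HepaRG cells, plated 48 h then in serum-free induction medium, dosed in duplicate for 48 h with eight half-log concentrations up to 100 uM in 0.5% DMSO. Gene mRNA by Fluidigm TaqMan qRT-PCR, normalized to ACTB, GAPDH, POLR2A.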

Read-out in experiment [13]: Fatty Acid-Binding Protein 1 (FABP1), FABP1 (gene 2168)
Description: LTEA_HepaRG_FABP1: Life Technologies and Expression Analysis (LTEA) Assay for Fatty Acid-Binding Protein 1 (FABP1) using HepaRG (AID 2283494). In outline: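 Differentiated human HepaRG cells exposed 48 h in serum-free induction medium to eight half-log concentrations up to 100 uM (0.5% DMSO), duplicate. FABP1 mRNA by qRT-PCR, normalised to ACTB, GAPDH, POLR2A; bidirectional fitting against DMSO.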

Read-out in experiment [14]: Cytochrome P450 4A22 (Homo sapiens) (UniProt Q5TCH4)
Briefly: LTEA_HepaRG_CYP4A22: Life Technologies and Expression Analysis (LTEA) Assay for Cytochrome P450 4A22 (CYP4A22) using HepaRG (AID 2283495). In outline: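 Cryopreserved HepaRG cells, plated and cultured 48 h, then switched to serum-free induction medium and treated 48 h (duplicates, up to 100 uM, half-log steps, 0.5% DMSO). Expression change of CYP4A22 was fitted bidirectionally against vehicle.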

Calls of active or inactive are those of the source. How the source made its calls: active means hit-call score of the fitted dose curve at least 0.9, where 1 is the maximum; inactive means score below 0.9.

The AC50 is the concentration giving half of the maximal activity seen.

Sequence of Caspase-3 (Homo sapiens) (P42574 whole entry, looked up): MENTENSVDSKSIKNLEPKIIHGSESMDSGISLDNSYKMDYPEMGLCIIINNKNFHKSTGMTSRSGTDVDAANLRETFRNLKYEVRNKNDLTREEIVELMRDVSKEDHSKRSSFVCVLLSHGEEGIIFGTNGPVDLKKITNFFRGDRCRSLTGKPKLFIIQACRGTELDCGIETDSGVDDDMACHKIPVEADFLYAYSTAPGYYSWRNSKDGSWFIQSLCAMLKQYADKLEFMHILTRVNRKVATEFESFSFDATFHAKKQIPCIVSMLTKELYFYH
Sequence of Cytochrome P450 2C19 (Homo sapiens) (P33261 whole entry, looked up): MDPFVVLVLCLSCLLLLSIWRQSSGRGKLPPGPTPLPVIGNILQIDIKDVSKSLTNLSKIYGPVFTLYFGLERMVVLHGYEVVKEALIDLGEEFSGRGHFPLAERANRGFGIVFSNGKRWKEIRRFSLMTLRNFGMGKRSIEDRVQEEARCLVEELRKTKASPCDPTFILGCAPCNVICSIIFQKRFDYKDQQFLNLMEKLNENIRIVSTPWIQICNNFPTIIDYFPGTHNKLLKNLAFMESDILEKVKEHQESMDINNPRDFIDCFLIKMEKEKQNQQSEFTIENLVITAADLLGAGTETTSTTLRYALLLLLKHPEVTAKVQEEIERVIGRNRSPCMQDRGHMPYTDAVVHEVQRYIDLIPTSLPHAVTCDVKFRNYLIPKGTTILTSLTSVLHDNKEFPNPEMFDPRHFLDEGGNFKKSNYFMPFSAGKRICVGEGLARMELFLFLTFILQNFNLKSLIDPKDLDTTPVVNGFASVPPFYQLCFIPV
Sequence of Cytochrome P450 3A7 (Homo sapiens) (P24462 whole entry, looked up): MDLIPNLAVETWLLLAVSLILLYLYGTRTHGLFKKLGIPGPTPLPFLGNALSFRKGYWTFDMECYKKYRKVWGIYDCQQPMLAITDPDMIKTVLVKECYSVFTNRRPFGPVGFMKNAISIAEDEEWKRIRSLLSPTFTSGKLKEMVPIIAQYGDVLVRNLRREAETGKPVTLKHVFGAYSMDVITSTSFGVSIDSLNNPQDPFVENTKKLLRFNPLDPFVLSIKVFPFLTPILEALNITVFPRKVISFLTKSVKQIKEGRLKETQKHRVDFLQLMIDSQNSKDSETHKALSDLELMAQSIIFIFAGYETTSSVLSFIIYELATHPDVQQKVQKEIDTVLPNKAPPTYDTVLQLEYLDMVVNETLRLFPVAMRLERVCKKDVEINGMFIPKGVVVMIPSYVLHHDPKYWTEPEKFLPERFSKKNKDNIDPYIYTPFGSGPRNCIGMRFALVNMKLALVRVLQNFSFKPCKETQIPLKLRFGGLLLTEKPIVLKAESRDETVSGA
Sequence of Cytochrome P450 3A4 (Homo sapiens) (P08684 whole entry, looked up): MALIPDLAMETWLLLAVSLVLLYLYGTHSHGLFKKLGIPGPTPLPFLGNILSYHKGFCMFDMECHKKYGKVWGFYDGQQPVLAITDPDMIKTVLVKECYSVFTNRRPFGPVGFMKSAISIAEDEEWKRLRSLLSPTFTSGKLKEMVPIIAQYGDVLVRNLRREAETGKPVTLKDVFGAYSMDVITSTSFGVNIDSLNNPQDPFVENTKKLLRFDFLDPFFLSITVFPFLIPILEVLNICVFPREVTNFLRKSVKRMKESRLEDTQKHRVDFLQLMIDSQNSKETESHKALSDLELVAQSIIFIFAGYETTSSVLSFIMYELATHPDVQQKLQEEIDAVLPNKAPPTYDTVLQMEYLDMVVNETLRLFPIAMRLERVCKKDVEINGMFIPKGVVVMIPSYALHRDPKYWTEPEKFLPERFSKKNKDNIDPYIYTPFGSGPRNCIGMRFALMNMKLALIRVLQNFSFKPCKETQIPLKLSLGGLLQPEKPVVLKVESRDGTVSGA

Regarding `O=[N+]([O-])c1cc(C(F)(F)F)c(Cl)c([N+](=O)[O-])c1Nc1ncc(C(F)(F)F)cc1Cl`, the call (in experiment [1]; with Caspase-3 (Homo sapiens); in experiment [2]; in experiment [4]; in experiment [8]; in experiment [9]) was inactive. The outcome in experiment [11] was inactive. The AC50 was 8.27 µM (active) in [3]; 13 µM (active) in [5]; 26 µM (active) in experiment [6]; 26.8 µM (active) with CYP2C8 (gene 1558); 17.8 µM (active) with CYP2C9 (gene 1559); 13.1 µM (active) with CYP2E1 (gene 1571). For the same compound, the AC50 with CYP4A11 (gene 1579) was 27.6 µM (active); in experiment [7] it was 30.2 µM (active); in experiment [10], 90.7 µM (active); in experiment [12], 23.1 µM (active); with CYP3A5 (gene 1577), 66.7 µM (active); in experiment [13], 16.4 µM (active). Also, the AC50 in experiment [14] is 23.1 µM (active).

`CC1=NNC(=O)N(/N=C/c2cccnc2)C1`: the compound was called inactive (in [1]; with Caspase-3 (Homo sapiens); in [2]; in [4]; in experiment [5]; in [6]). The call (in the experiment with CYP2C8 (gene 1558); in the experiment with CYP2C9 (gene 1559); with CYP2E1 (gene 1571); with CYP4A11 (gene 1579); in experiment [7]; in experiment [8]) was inactive. Moreover, the compound was called inactive (in [9]; in experiment [10]; in experiment [11]; in experiment [12]; with CYP3A5 (gene 1577); in [13]). Further, the outcome in experiment [14] was inactive. The half-maximal activity concentration (AC50) in experiment [3] is 6.84 µM (active).

On to `Nc1nc(N)nc(NC2CC2)n1`, for which the compound was called inactive (in [1]; in the experiment with Caspase-3 (Homo sapiens); in [2]; in experiment [3]; in [4]; in experiment [5]). The outcome (in experiment [6]; with CYP2C8 (gene 1558); with CYP2C9 (gene 1559); in the experiment with CYP2E1 (gene 1571); with CYP4A11 (gene 1579); in experiment [7]) was inactive. Besides, the result (in [8]; in experiment [9]; in experiment [10]; in experiment [11]; in experiment [12]; with CYP3A5 (gene 1577)) was inactive. For the same compound, the result in experiment [14] was inactive.

Values taken from PubChem BioAssay (EPA / NIEHS).
